# Compound activity: PubChem, National Center for Advancing Translational Sciences (NCATS)
# SW480 rereplic: induces DNA re-replication in SW480 colon adenocarcinoma cells; Potency, µM (top dose mostly 46.1 µM), inactives show at the highest dose re-replication activation, usual class: activators; 340,000 compounds, 1.8% hits; AID 624297; SW480 DNA re-replication, Hoechst DNA content imaging, 48 h; also: % of control where 0% means no effect; nearly all actives have a fitted effect of over 55% in size
#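 Readout is total intensity of Hoechst-stained nuclei, excited at 405 nm and collected at 500-530 nm. Compound treatment lasted 48 hr at 37 C in 5% CO2 before staining.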
# KB-V1 cytotox: KB-V1 MDR subline cytotoxicity; 400,000 compounds, 3.4% hits; Potency, µM (highest dose often 46.1 µM), actives largely listed as cytotoxic; KB-V1 MDR cells viability, CellTiter-Glo, 72 h; also: % is scaled to controls: 0 for no effect and ±100 for the full control effect; nearly all actives have a fitted effect of over 60% in size
#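 Drug-selected KB-V1 cells, grown in DMEM lacking phenol red with 10% FBS, receive compound titrations; after three days at 37 degrees C, surviving cell ATP is quantified by CellTiter-Glo luminescence and responses normalized and curve-fitted.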
# PTAP TSG101 blk: blocks PTAP/TSG101 interaction to inhibit HIV-1 budding. AID 493005. Potency, µM (doses to about 115 µM), without a hit: at the top dose activity change, negative = inhibition, actives largely listed as inhibitors. Q99816. Fluorescence polarization, FITC-PTAP peptide / Tsg101 binding. 340,000 tested, under 10 active; active = well fitted inhibition curve with a large enough effect in the main read-out, with a control signal flat, not every such curve was filed as active; inconclusive = small, poorly fitted or top-dose-only effect, or effect the other way, or a change in a side signal; inactive = no such curve, though single readings can be large or run the other way; also: % of control where 0% means no effect
# Target sequence (Q99816 whole entry, looked up): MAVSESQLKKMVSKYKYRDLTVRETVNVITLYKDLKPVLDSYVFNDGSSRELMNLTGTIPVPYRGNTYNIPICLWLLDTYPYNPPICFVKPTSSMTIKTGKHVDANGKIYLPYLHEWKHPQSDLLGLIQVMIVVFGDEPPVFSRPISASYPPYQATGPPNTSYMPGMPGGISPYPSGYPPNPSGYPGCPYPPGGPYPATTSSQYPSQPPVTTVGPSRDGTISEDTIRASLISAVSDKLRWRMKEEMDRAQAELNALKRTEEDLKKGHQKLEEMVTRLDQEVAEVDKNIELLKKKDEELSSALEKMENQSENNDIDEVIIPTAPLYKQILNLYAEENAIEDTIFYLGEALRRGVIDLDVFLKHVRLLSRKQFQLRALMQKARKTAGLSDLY
#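 Fluorescence anisotropy tracks displacement of a FITC-tagged PTAP peptide (50 nM) from the Tsg101 binding domain (10 uM), following a 20 min room-temperature incubation at pH 7.5.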
# RGS4 inhibitor: inhibitors of human regulator of G protein signaling 4 | Transcreener GDP fluorescence polarization, RGS4-accelerated GTP hydrolysis | Potency, µM (series often up to 114 µM), for the others: top-dose activity change, negative = inhibition, most hits filed as inhibitors | P49798 | AID 504845 | 390,000 compounds, 0.039% hits; also: % is scaled to controls: 0 for no effect and ±100 for the full control effect; nearly all actives have a fitted effect of over 75% in size
# Target sequence (P49798 whole entry, looked up): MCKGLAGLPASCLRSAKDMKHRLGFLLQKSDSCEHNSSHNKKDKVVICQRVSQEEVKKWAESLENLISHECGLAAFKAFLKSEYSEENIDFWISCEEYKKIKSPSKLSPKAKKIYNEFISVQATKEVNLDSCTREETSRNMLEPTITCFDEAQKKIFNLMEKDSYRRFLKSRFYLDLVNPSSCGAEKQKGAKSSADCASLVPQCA
#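 MLSMR compounds (23 nl, pin-transferred) preincubated 10 min at room temperature with a 500nM (2x) first reagent, then RGS4 at 900nM (2x) plus Transcreener GDP mix added; fluorescence polarization (620/688 nm) read before and after 90 min at 30 °C.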
# KB-3-1 cytotox: kills parental KB-3-1 adenocarcinoma cells; KB-3-1 viability, CellTiter-Glo ATP luminescence, 72 h; Potency, µM (highest dose often 46.1 µM), usual class: cytotoxic; 400,000 compounds, 1.4% hits; AID 1347075; also: % is scaled to controls: 0 for no effect and ±100 for the full control effect; nearly all actives have a fitted effect of over 60% in size
#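 Cytotoxicity in the drug-sensitive parental line KB-3-1 was scored as loss of CellTiter-Glo luminescence following 72 h incubation with compound. Values come from curve fitting of normalized concentration-response data.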
# MCF10A rerep: inducers of DNA re-replication in MCF 10A breast cells | Potency, µM (series often up to 46.1 µM), for the others: top-dose activity, positive = re-replication, actives largely listed as activators | 350,000 compounds, 2.9% hits | MCF 10A DNA re-replication, Hoechst nuclear intensity, 48 h; also: % of control where 0% means no effect; nearly all actives have a fitted effect of over 50% in size
# Numbers without * were called inactive; i = inactive; u = inconclusive; x = no result shown. Rows were chosen to be rich in hits. Some 6.6% of all compounds tested hit in one or more screens of this group. Unless noted, calls follow the shape of the dose curve; as a rule, active = well fitted curve in the direction sought with a large enough effect; inconclusive = small, poorly fitted or top-dose-only effect, or another doubt; inactive = no such curve, though single readings can be large; an effect the other way counts as inactive or inconclusive. Potency is read from the fitted curve at half-maximal effect.
SMILES,SW480 rereplic,KB-V1 cytotox,PTAP TSG101 blk,RGS4 inhibitor,KB-3-1 cytotox,MCF10A rerep
CCn1nc(C)c(C(=O)Nc2cc(Oc3ccc(Cl)cc3)cc([N+](=O)[O-])c2)c1C,u,u,-8%,12%,i,8.2µM*
Fc1ccc(Nc2ncnc3c2nc2n3CCCCC2)c(F)c1,x,u,x,1%,i,x
Cc1ccc(-c2nc3ccccc3c(=O)n2NC(=O)COc2ccccc2)cc1,-12%,u,-5%,-31%,i,-1%
CN(CC(=O)Nc1ccc(F)cc1F)S(=O)(=O)c1ccc(C(=O)N2CCOCC2)s1,x,i,x,11%,i,x
Cc1cc(Nc2ccc(C(C)C)cc2)n2ncnc2n1,-5%,7.3µM*,0%,3%,15µM*,3%
CSc1cc(-c2ccccc2)n(Cc2ccccc2Cl)c(=O)c1C#N,6.5µM*,u,-4%,11%,4.6µM*,3.7µM*
CCOc1ccccc1NS(=O)(=O)c1ccc2c(c1)CC(C)N2C(=O)C1CC1 (configuration not stated),x,u,x,9%,i,x
Cc1cccc(CNC(=O)Cn2ccc3cc(S(=O)(=O)N4CCC(C)CC4)ccc32)c1,x,i,x,7%,i,x
O=S(=O)(Nc1ccc(-c2nc3cccnc3s2)cc1)c1ccccc1F,23µM*,i,-4%,-7%,i,u
O=[N+]([O-])c1ccc(OC(F)F)c(/C=N/n2cnnc2)c1,3.3µM*,u,-4%,-2%,u,0%
CCOC(=O)c1ccc(NC(=O)c2oc3c(c2C)-c2nn(Cc4ccccc4Cl)cc2CC3)cc1,x,x,x,17%,x,x
Cc1ccc(-n2cc3c(c2-c2ccccc2Br)c(=O)n(C)c(=O)n3C)cc1N,x,i,x,8%,i,x
COc1ccc(C(=O)NNC2=Nc3cccc4cccc2c34)cc1,7%,u,0%,-8%,i,u
COC(=O)Nc1ccc(S(=O)(=O)N2c3ccccc3CCC2C)cc1 (configuration not stated),9%,4.1µM*,-8%,20%,7.3µM*,-1%
COc1cccc(CC(=O)Nc2c(C(=O)N3CCN(c4ccccc4F)CC3)oc3ccccc23)c1,x,u,x,-23%,16µM*,x
Cc1ccccc1C=Nc1ccccc1C(N)=O,4.1µM*,u,2%,-7%,3.7µM*,3.3µM*
CCCCCCCCCC(=O)N/N=C/c1ccc(C)s1,u,i,-8%,-39%,i,16µM*
Cc1ccc2c(c1)C(=O)OC(C(=O)Nc1ccc(C(=O)O)cc1)C2 (configuration not stated),x,i,x,18%,i,x
CC(C)(C)NC(=O)C(c1ccc(F)cc1)N(Cc1ccco1)C(=O)c1csnn1 (configuration not stated),-2%,i,-1%,1%,i,1%
COc1ccc(-c2ccc(C#N)c(SCC(=O)Nc3sc4c(c3C#N)CCC4)n2)cc1,3.3µM*,i,0%,4%,i,u
Cc1ccc(NC(=O)c2ccc3c(c2)C(=O)N(CC2CCCO2)C3=O)cc1C (configuration not stated),3%,i,0%,4%,i,29%
COc1cc(Cl)c(NS(=O)(=O)c2ccc(-c3cnc(C4CC4)o3)cc2)c(OC)c1,x,1µM*,x,12%,1.6µM*,x
Cc1cccc(-c2cc3nc4c(c(NCc5ccco5)n3n2)CCCC4)c1,u,u,0%,-1%,i,16µM*
COc1ccc2c(c1)-c1nc(NC(=O)c3ccc(OC)c(Br)c3)sc1CC2,x,i,x,-3%,i,x
CC(C)N1C(=O)/C(=C\c2nc3ccccc3c(=O)n2-c2ccccc2)c2ccccc21,2.9µM*,u,-1%,-28%,u,u
SMILES,SW480 rereplic,KB-V1 cytotox,PTAP TSG101 blk,RGS4 inhibitor,KB-3-1 cytotox,MCF10A rerep
Cc1csc(NC(=O)CCn2c(=O)sc3ccccc32)n1,-9%,23µM*,-3%,-7%,i,u
COc1ccccc1-c1cnn2c(NC3CCCC3)cc(C)nc12,28%,u,-5%,-11%,i,16µM*
CCOc1ccccc1NC(=O)c1ccc2c(c1)C(=O)N(CC1CCCO1)C2=O (configuration not stated),-7%,i,-4%,16%,i,7%
CCOC(=O)CNc1nc(C(C)(C)C)nc2c1nnn2Cc1ccccc1Cl,1%,5.8µM*,-2%,21%,u,u
COc1ccc2nc(SCc3ccccc3C)nc(C)c2c1,11%,15µM*,-10%,28%,i,0%
CCN1CCc2c(sc(NC(=O)CSc3ccccc3)c2-c2nc3ccccc3s2)C1,x,x,x,-11%,x,x
COCCNC(=O)CCCn1c(SCC(=O)Nc2ccc(F)cc2)nc2c(sc3ccccc32)c1=O,x,i,x,21%,i,x
CCOC(=O)C1=C(C)N=c2s/c(=C/c3ccc(OCC(=O)O)cc3)c(=O)n2C1c1ccc(F)cc1 (configuration not stated),-6%,i,-3%,u,i,u
COc1ccc(C(=O)c2c(C(F)(F)F)oc3c2C(=O)c2ccccc2C3=O)cc1,5.2µM*,u,0%,16%,u,4.1µM*
CSc1cccc(NC(=O)N2CCN(c3cc(-c4noc(C)n4)ccc3C)CC2)c1,x,u,x,-8%,i,x
Cc1cc(C)nc(NC(=O)c2c(-c3ccccc3Cl)noc2C)c1,u,7.3µM*,-3%,1%,i,u
Cc1ccc(NC(=O)CSC2=C(C#N)C(c3ccco3)C3=C(CC(C)(C)CC3=O)N2)cc1 (configuration not stated),u,i,-6%,-9%,i,9%
COCCCNC(=O)C[C@@H]1C[C@@]2(C(=O)OC)CC(C)(C)CC=C2N(Cc2cccc3ccccc23)C1=O,x,u,x,x,i,x
Cc1ccc(NC(=O)N2CCc3cc(S(=O)(=O)N4CCC(C)CC4)ccc32)cc1,x,x,x,14%,x,x
c1ccc(N2CCN(c3nc(-c4cccs4)nc4ccccc34)CC2)cc1,-1%,i,-1%,8%,i,23µM*
Cc1ccc(S(=O)(=O)N2CCC(C(=O)N/N=C/c3ccccc3[N+](=O)[O-])CC2)cc1,u,13µM*,-6%,0%,i,-3%
CCCCNc1nc(-c2ccccc2)c(C(=O)OCC)cc1C#N,u,18µM*,-10%,-19%,u,u
Cc1ccc2nc(N(CCCN(C)C)C(=O)c3ccc(S(=O)(=O)N4CCc5ccccc5C4)cc3)sc2c1,u,21µM*,0%,8%,u,5.2µM*
